According to PubChem BioAssay AID720550 (National Center for Advancing Translational Sciences (NCATS), 2013):
Results filed as inconclusive are left out. Values without a mark were called inactive. Calls of active or inactive are those of the source. Calls come from the whole dose curve; as a rule, active = well fitted curve in the direction sought with a large enough effect; inconclusive = small, poorly fitted or top-dose-only effect, or another doubt; inactive = no such curve, though single readings can be large or run the other way.

Assay: qHTS for Inhibitors of Bloom's syndrome helicase (BLM): Thiazole Orange DNA Binding Counterscreen for SAR.
Details: fluorescence; Potency: Thiazole orange DNA displacement; series mostly up to 57.1 µM; activity change, negative = displacement: at the top concentration
Source text: Human RecQ DNA helicases participate in maintenance of genome stability and DNA repair. While other types of helicases have been explored as targets for drug development, members of the RecQ family have remained less well characterized. Mutations of the Bloom helicase gene have been associated with the rare human genetic disease called Bloom syndrome. […] Moreover, identified inhibitors can be used in cells and animal models to examine the consequences of inhibition on the survival of cancer cells where it has been shown that BLM plays an important role.
A fluorescence-based, biochemical assay in 1536 well format was developed to evaluate inhibition of BLM DNA unwinding activity. This assay was used to screen the MLPCN library. The resulting compounds were subjected to orthogonal and secondary biochemical assays to triage the initial hits, to classify compounds based on mode of action and to derive structure activity relationships (SARs) of candidate effectors. The Thiazole Orange (ThO) DNA binding (TO-binding) is used to eliminate inhibitors that operate via nonspecific DNA binding. This displacement assay is miniaturized for a 1536-well format and utilizes a ThO dye bound to unlabeled DNA. Inactivation or no significant activity is the desired outcome for this assay.
NIH Chemical Genomics Center [NCGC]
NIH Molecular Libraries Probe Centers Network [MLPCN]
Assay Submitter (PI): Opher Gileadi, Structural Genomics Consortium, University of Oxford, UK
Compounds were added to a 4 uL mixture of 50 nM DNA and 100 nM ThO via pintool transfer. The fluorescence signal (excitation 480 nm, emission 530 nm) was measured after 15 min incubation at room temperature using the ViewLux CCD imager.

Row | SMILES | activity change, negative = displacement [%] | Potency
1 | O=C(Nc1nnc(-c2ccncc2)s1)Oc1ccc2ccccc2c1 | 156 | –
2 | Cc1cc(NC(=O)Nc2nnc(-c3cccnc3)s2)ccc1Br | 51.4 | –
3 | N#Cc1cc(NC(=O)Nc2nnc(-c3ccncc3)s2)ccc1Br | -29.5 | –
4 | O=c1c(Nc2ccc(Br)c(Br)c2)c(Nc2nnc(-c3ccncc3)s2)c1=O | – | 10.2 µM (active)
5 | O=C(Nc1ccc(Cl)c([N+](=O)[O-])c1)Nc1nnc(-c2ccncc2)s1 | – | 0.513 µM (active)
6 | O=C(Nc1ccc(Cl)c(Cl)c1)Nc1nnc(-c2ccc(F)cc2)s1 | -18.2 | –
7 | N#Cc1cc(NC(=O)Nc2nnc(-c3ccncc3)s2)ccc1Cl | -24 | –
8 | O=C(NCc1ccccc1)Nc1nnc(-c2ccncc2)s1 | -0.576 | –
9 | O=C(Nc1ccc2c(c1)OCCO2)Nc1nnc(-c2ccncc2)s1 | 88 | –
10 | O=C(Nc1ccc(Cl)c(Cl)c1)Nc1nnc(C2CCCCC2)s1 | 46.9 | –
11 | CCCCCCNC(=O)Nc1nnc(-c2ccncc2)s1 | -0.682 | –
12 | O=C(Nc1ccc(-n2cncn2)c(C(F)(F)F)c1)Nc1nnc(-c2ccncc2)s1 | 264 | –
13 | O=C(Nc1ccc(Cl)c(Cl)c1)Nc1nnc(-c2ccncc2)o1 | -2.02 | –
14 | O=C(Nc1ccc(Cl)c(Cl)c1)Nc1nnc(-c2cccnc2)s1 | -0.0445 | –
15 | N#Cc1cc(NC(=O)Nc2cccc(-c3ccncc3)n2)ccc1Cl | 7.59 | –
16 | CN(C(=O)Nc1ccc2ccccc2c1)c1nnc(-c2ccncc2)s1 | 387 | –
17 | O=C(Nc1ccc(Cl)c(Cl)c1)Nc1ncc(-c2ccncc2)s1 | 126 | –
18 | O=C(Nc1ccc(F)c(C(F)(F)F)c1)Nc1nnc(-c2ccncc2)o1 | -22.2 | –
19 | S=C(Nc1ccc(Cl)c(Cl)c1)Nc1nnc(-c2ccncc2)o1 | -26.8 | –
20 | CC(=O)c1ccc(NC(=O)Nc2nnc(-c3ccncc3)s2)cc1 | -9.66 | –

Row | SMILES | activity change, negative = displacement [%] | Potency
21 | Cc1cc(NC(=O)Nc2cccc(-c3ccncc3)n2)ccc1Br | 24.6 | –
22 | Cc1cc(NC(=O)Nc2nnc(-c3ccncc3)s2)ccc1F | -8.28 | –
23 | O=C(Nc1ccc2ccccc2c1)Nc1nnc(-c2ccncc2)s1 | -2.58 | –
24 | O=C(Nc1ccc(-c2nc3ccccc3[nH]2)cc1)Nc1ccc2c(c1)CCCO2 | 91.4 | –
25 | N#Cc1ccc(NC(=O)Nc2nnc(-c3ccncc3)s2)c(Cl)c1 | 24.2 | –
26 | O=C(Nc1ccc2sccc2c1)Nc1nnc(-c2cccnc2)s1 | 8.73 | –
27 | O=C(Nc1cccc(C(=O)O)c1)Nc1nnc(-c2ccncc2)s1 | 18.2 | –
28 | N/C(=N\c1nnc(-c2ccncc2)s1)Nc1ccc(Cl)c(Cl)c1 | 20.4 | –
29 | O=C(Nc1nnc(-c2ccncc2)s1)Nc1ccc(Cl)cc1F | 61.6 | –
30 | O=c1c(Nc2ccc(Cl)c(Cl)c2)c(Nc2nnc(-c3ccncc3)s2)c1=O | – | 4.57 µM (active)
31 | O=C(Nc1ccc2ccccc2c1)Nc1nnc(-c2ccccc2)s1 | 93 | –
32 | O=C(Nc1ccc(Cl)nc1)Nc1nnc(-c2ccncc2)s1 | 6.38 | –
33 | O=C(Nc1ccc(Cl)c(C(F)(F)F)c1)Nc1nnc(-c2cccnc2)s1 | 83.1 | –
34 | Cc1ccc(-c2nnc(NC(=O)Nc3ccc4ccccc4c3)s2)cc1 | 18.5 | –
35 | O=C(Nc1ccccc1)Nc1nnc(-c2ccncc2)s1 | 4.99 | –
36 | O=C(Nc1ccc(F)c(C(F)(F)F)c1)Nc1nc(-c2ccncc2)cs1 | 96.9 | –
37 | O=C(Nc1ccc(F)c(C(F)(F)F)c1)Nc1cccc(-c2ccncc2)n1 | 122 | –
38 | O=C(Nc1ccc(Br)c(Br)c1)Nc1cccc(-c2ccncc2)n1 | 15.3 | –
39 | O=C(Nc1ccc2ccccc2c1)Nc1nnc(-c2cccnc2)s1 | 7.64 | –
40 | Cc1cc(NC(=O)Nc2cccc(-c3ccncc3)n2)ccc1Cl | – | inactive
